Reference: PubChem BioAssay AID1159580 (chemical genetic matrix, 2015)
Values joined by “and” are separate entries in the source; they are usually repeats but may differ in a detail not shown here. Equal values may be shown once. The whole screen tested about 5,500 compounds, of which about 2,000 (36%) were called active. Inconclusive results (about 18%) are left out. No stated cut-off is given here; in the data, active means normalized growth mostly below about 0.91 (no sharp cut-off); inconclusive means no clear call, values can overlap the other calls; inactive means mostly above about 0.92. The list shows a part of the results.

Assay: chemical genetic growth profiling, strain panel (AID 1159580);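 further: tested at 20 µM; growth read once vehicle control cultures reached saturation at 30 °C; 1 = growth at the plate median or of vehicle wells; lower values mean less growth of the strain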
Conditions: S. cerevisiae deletion strains, growth OD

Measured: normalized growth

O=c1[nH]c2cc(Cl)c(Cl)cc2[nH]c1=O
inactive: locus YAL013W, strain DEP1, active compounds read low 1 and 0.993 | locus YAL021C, strain ccr4, active compounds read low 1.03 | locus YAL026C, strain drs2, active compounds read low 0.993 | locus YAL030W, strain snc1, active compounds read low 0.989 | locus YAL040C, strain CLN3, active compounds read low 1.11 | locus YBL061C, strain skt5, active compounds read low 0.982 | locus YBR009C, strain hhf1, active compounds read low 0.988 | locus YBR021W, strain FUR4, active compounds read low 1 | locus YBR023C, strain chs3, active compounds read low 1 | locus YBR171W, strain sec66, active compounds read low 0.98 | locus YBR229C, strain ROT2, active compounds read low 1.01 | locus YBR231C, strain swc5, active compounds read low 0.979 | locus YBR279W, strain paf1, active compounds read low 0.985 | locus YCL011C, strain gbp2, active compounds read low 0.984 | locus YCL016C, strain dcc1, active compounds read low 0.997 | locus YCL029C, strain bik1, active compounds read low 1.04 | locus YCL061C, strain MRC1 (second series), active compounds read low 1.01 | locus YCL069W, strain vba3, active compounds read low 0.999 | locus YCR088W, strain abp1, active compounds read low 0.997 | locus YDL005C, strain med2, active compounds read low 0.982 | locus YDL035C, strain GPR1, active compounds read low 1.01 | locus YDL040C, strain nat1, active compounds read low 0.994 | locus YDL074C, strain BRE1, active compounds read low 1.03 | locus YDL101C, strain DUN1, active compounds read low 1.02 | locus YDL134C, strain PPH21, active compounds read low 1.01 | locus YDL185W, strain tfp1, active compounds read low 1.02 | locus YDL192W, strain arf1, active compounds read low 1.02 | locus YDR001C, strain nth1, active compounds read low 1 | locus YDR069C, strain doa4, active compounds read low 0.969 | locus YDR101C, strain arx1, active compounds read low 1.03 | locus YDR137W, strain rgp1, active compounds read low 0.994 | locus YDR150W, strain NUM1, active compounds read low 1.01 | locus YDR159W, strain sac3, active compounds read low 0.901 | locus YDR162C, strain NBP2, active compounds read low 1.01 | locus YDR195W, strain ref2 1 | locus YDR297W, strain sur2, active compounds read low 0.99 | locus YDR318W, strain mcm21, active compounds read low 1.02 | locus YDR334W, strain swr1, active compounds read low 0.994 | locus YDR335W, strain msn5, active compounds read low 1 | locus YDR363W, strain ESC2, active compounds read low 0.968 | locus YDR388W, active compounds read low 1.02 | locus YDR392W, strain spt3, active compounds read low 0.92 | locus YDR502C, strain sam2, active compounds read low 1.03 | locus YEL003W, strain gim4, active compounds read low 0.993 | locus YEL037C, strain rad23, active compounds read low 1 | locus YEL061C, strain CIN8 (second series), active compounds read low 1.01 | locus YEL061C, strain CIN8, active compounds read low 1.01 | locus YER002W, strain NOP16, active compounds read low 0.997 | locus YER015W, strain faa2, active compounds read low 0.995 | locus YER016W, strain bim1, active compounds read low 0.992 | locus YER110C, active compounds read low 1.04 | locus YER111C, strain swi4, active compounds read low 0.991 | locus YER155C, strain BEM2 (second series), active compounds read low 0.967 | locus YER155C, strain BEM2, active compounds read low 1 | locus YER167W, strain BCK2, active compounds read low 1.02 | locus YFR010W, strain ubp6, active compounds read low 0.985 | locus YGL078C, strain dbp3, active compounds read low 1.03 | locus YGL086W, strain mad1, active compounds read low 1.01 | locus YGL167C, strain pmr1, active compounds read low 0.999 | locus YGL173C, strain kem1, active compounds read low 0.984 | locus YGL227W, strain vid30, active compounds read low 0.986 | locus YGL240W, strain doc1, active compounds read low 0.966 | locus YGL248W, strain PDE1, active compounds read low 1.01 | locus YGL253W, strain hxk2, active compounds read low 0.975 | locus YGR078C, strain PAC10, active compounds read low 1.02 and 1.04 | locus YGR135W, strain pre9, active compounds read low 1.02 | locus YGR229C, strain SMI1, active compounds read low 1.01 | locus YGR252W, strain gcn5, active compounds read low 1.01 | locus YHR013C, strain ard1, active compounds read low 0.988 | locus YHR027C, strain rpn1, active compounds read low 0.986 | locus YHR030C, strain SLT2, active compounds read low 1.01 | locus YHR079C, strain IRE1 (second series), active compounds read low 1.02 | locus YHR094C, strain hxt1, active compounds read low 1.01 | locus YHR129C, strain ARP1, active compounds read low 1.01 | locus YHR142W, strain chs7, active compounds read low 1.01 | locus YHR200W, strain rpn10, active compounds read low 1.02 | locus YIL066C, strain RNR3, active compounds read low 1.01 | locus YIL073C, strain SPO22, active compounds read low 1.1 | locus YIL125W, strain kgd1, active compounds read low 1.02 | locus YIR030C, strain dcg1, active compounds read low 1.04 | locus YJL092W, strain hpr5, active compounds read low 0.997 | locus YJL095W, strain BCK1 (second series), active compounds read low 1.02 | locus YJL095W, strain BCK1, active compounds read low 1.02 | locus YJL115W, strain asf1, active compounds read low 1 | locus YJL129C, strain trk1, active compounds read low 0.95 | locus YJL134W, strain LCB3, active compounds read low 1.01 | locus YJL154C, strain vps35, active compounds read low 0.999 | locus YJL164C, strain tpk1, active compounds read low 0.998 | locus YJL166W, strain qcr8, active compounds read low 0.989 | locus YJL168C, strain set2, active compounds read low 1.02 | locus YJL187C, strain SWE1 (second series), active compounds read low 1.01 | locus YJR043C, strain POL32, active compounds read low 1.01
